Experimental data from PubChem BioAssay AID1626 (SRMLSC, 2009).
Among all 220,000 compounds or so, about 2,000 (0.91%) were called active. Not shown: some 2% with an inconclusive outcome. Not all results are given here. Potency and affinity values are given separately. A number with no mark means an inactive call. Cut-off read from the data, not from the text of the source: inconclusive = inhibition above about 80% without an active follow-up result; inactive = below that; test concentration not stated here.

Experiment: M. tuberculosis H37Rv growth inhibitors, H37Rv strain (AID 1626);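 note: bacteria incubated seven days before Alamar blue readout; 0% = bacteria only wells and 100% = bacteria with antibiotic wells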
Conditions: stronger effect = higher value, concentration not given here

Compared with `CC1C=CCC2C(=O)N(c3ccc(Cl)cc3O)C(=O)C12` (stereo unspecified), `Cc1nc2ccc(Cl)cc2nc1C` is lower in inhibition: 10.7% for the first, -12.2% for the second.

First: Cc1ccc2nc(/N=C(\N)NC(=O)N3c4ccccc4Sc4ccccc43)nc(C)c2c1
Second: COc1ccc2nc(/N=C(\N)NC(=O)C(C)(C)C)nc(C)c2c1
The inhibition of the first is higher: 94.5% for the first, 14.9% for the second.

Compared with `COc1ccc(CN(CC2CCC(C(=O)O)CC2)C(=S)Nc2cc(C)ccc2C)cc1` (stereo unspecified), `COc1ccc(C)cc1NC(=O)C1CCCCC1C(=O)O` (stereo unspecified) is lower in inhibition: 4.91% for the first, -8.21% for the second.

First: O=C(NC1CSC/C1=N\O)c1ccccc1 (stereo unspecified)
Second: CC(=O)Nc1ccn(-c2ccccc2)n1
The inhibition of the first is lower: -2.37% for the first, 0.92% for the second.

Going from `COc1ccccc1/C=C/C(=O)c1ccccc1` to `COc1ccccc1/C=C/C(=O)c1ccc(Cl)cc1`, the inhibition rises from 5.69% to 19.9%.

Going from `COc1ccc(/C=C/C(=O)c2ccc(Cl)cc2)c(OC)c1` to `O=C(/C=C/c1ccccc1Cl)c1ccc(O)cc1`, the inhibition rises from 7.24% to 36.8%.

Compared with `Cc1nc2nc(SCC(=O)C(C)(C)C)[nH]c2cc1Br`, `CCn1cc(-c2cc(C(F)(F)F)n3nc(C(=O)O)cc3n2)c(C)n1` is lower in inhibition: -3.7% for the first, -10.8% for the second.

First: CC(C)(C)c1cc(NC(=O)c2cccc([N+](=O)[O-])c2)no1
Second: COC(=O)c1ccc(N=c2sc(C(=O)OC)cc(=O)n2C)cc1
The inhibition of the first is lower: 4.63% for the first, 7.67% for the second.

First: CC1(c2nnc(-c3ccccc3)o2)CC(c2ccc(F)cc2)=NO1 (stereo unspecified)
Second: O=c1cc(-c2ccc(F)cc2)oc2ccccc12
The inhibition of the first is higher: -2.41% for the first, -4.83% for the second.

First: CCOC(=O)c1ccc(N=c2sc(C(=O)OC)cc(=O)n2-c2ccc(C(=O)OCC)cc2)cc1
Second: CCN(CC)S(=O)(=O)c1cc(C(=O)OCC(=O)NC(=O)c2cccn2C)ccc1C
The inhibition of the first is higher: 63.5% for the first, -5.23% for the second.

Compared with `COc1c(F)c(F)c(C(=O)O)c(Nc2cc(C)cc(C)c2)c1F`, `COc1cccc(NCc2cc3c(C(C)(C)C)nn(-c4ccccc4)c3[nH]c2=O)c1` is higher in inhibition: -9.39% for the first, -5.67% for the second.

First: O=c1cc(-c2ccccc2F)oc2ccccc12
Second: O=C(CCNc1ccc(F)cc1)c1cc2ccccc2o1
The inhibition of the first is higher: -6.27% for the first, -9.46% for the second.

Going from `N#Cc1cccc(NC(=O)CC2CCCCC2)c1` to `Cc1cc(C)nc(N2CCC(C(=O)NCc3ccccc3F)CC2)n1`, the inhibition falls from 1.61% to -8.28%.

Compared with `Cc1ccc(N2C(=O)NC(=O)/C(=C\c3ccc(N4CCOCC4)cc3)C2=O)cc1`, `Cc1nn(-c2ccccc2)c2[nH]c(=O)c(CNCCN3CCOCC3)cc12` is higher in inhibition: -2.37% for the first, 3.32% for the second.

Compared with `CS(=O)(=O)N1CCn2c1nc1ccccc12`, `Brc1ccc(-c2csc(/N=C/N3CCCC3)n2)cc1` is higher in inhibition: -12.2% for the first, 64.4% for the second.

Going from `CC1=C(C#N)C(c2cccnc2)C2=C(CC(c3ccc(Cl)cc3)CC2=O)N1` (stereo unspecified) to `COc1ccc(C2C(C#N)=C(C)NC3=C2C(=O)CC(C)(C)C3)cc1` (stereo unspecified), the inhibition rises from 5.84% to 6.62%.

Compared with `COC(=O)C1=C(C(=O)OC)[C@@H]2N(Cc3ccccc3)c3ccccc3[C@@]23C[C@@H](C(=O)OC)N(C(=O)NC2CCCCC2)C3=N1`, `CC(=O)c1ccc(NC(=O)C2CC(=O)N(Cc3ccccc3)C2)cc1` (stereo unspecified) is lower in inhibition: -1.86% for the first, -1.96% for the second.

Compared with `CCOc1nc(-c2ccc(Cl)cc2)nc2ccccc12`, `O=C(CCl)N(c1ccc(Cl)cc1)c1c[nH]c2ccccc12` is higher in inhibition: -0.59% for the first, 75.3% for the second.

First: O=C(N(c1ccccc1)c1ccccc1)N(c1ccccc1)c1ccccc1
Second: O=C(CCl)N(Cc1ccccc1)c1ccccc1
The inhibition of the first is lower: -4.02% for the first, 77.7% for the second.

Going from `CC(=O)N(c1ccc(Cl)cc1)c1c[nH]c2ccccc12` to `COC(=O)/C(C#N)=C/c1c[nH]c2ccccc12`, the inhibition rises from -5.95% to 7.57%.

First: CCOC(=O)C(NCc1ccc(F)cc1)(NC(=O)c1ccccc1)C(F)(F)F (stereo unspecified)
Second: CCc1ccc(NCc2cc3c(C)nn(-c4ccccc4)c3[nH]c2=O)cc1
The inhibition of the first is lower: -7.14% for the first, 26% for the second.

Going from `Cc1nn(-c2ccccc2)c2[nH]c(=O)c(CNCc3ccc4c(c3)OCO4)cc12` to `CC(C)(C)c1nn(-c2ccccc2)c2[nH]c(=O)c(CNc3ccc4c(c3)OCCO4)cc12`, the inhibition rises from -1.83% to 4.42%.

Going from `CCOc1cccc(NCc2cc3c(C(C)(C)C)nn(-c4ccccc4)c3[nH]c2=O)c1` to `CCCCn1c(=O)c(C(=O)Nc2ccccc2)c(O)c2ccccc21`, the inhibition falls from 70.7% to -1.05%.

First: Cn1c(O)c(N=NC(=O)c2ccccc2O)c2ccccc21
Second: CCCCCn1c(=O)c(C(=O)Nc2ccccc2S(N)(=O)=O)c(O)c2ccccc21
The inhibition of the first is lower: -0.85% for the first, 6.87% for the second.

Compared with `Cc1cc(C2(c3ccc(O)c(C)c3)OC(=O)c3ccccc32)ccc1O`, `O=C(Nc1ccc2oc(-c3ccccc3Cl)nc2c1)c1cncc(Br)c1` is lower in inhibition: -1.73% for the first, -3.07% for the second.

First: CC/C(C)=C1\SC(N2CCOCC2)=NC1=O
Second: CCN(CC)c1ccc2c(c1)C(=O)N(C)C2=O
The inhibition of the first is lower: 1.74% for the first, 7.2% for the second.

Going from `O=C(Nc1ccn(-c2ccccc2)n1)c1ccccc1Br` to `CCCCCCn1c(=O)c(C(=O)Nc2c(C)n(C)n(-c3ccccc3)c2=O)c(O)c2ccccc21`, the inhibition falls from 1.33% to -5.05%.

Compared with `CC(C)(C)C1CCc2sc(-c3nnc(CCl)o3)cc2C1` (stereo unspecified), `CN(C)/C=N/c1nc(-c2ccc3c(c2)OCO3)cs1` is lower in inhibition: 43.6% for the first, -11.6% for the second.

Going from `COc1cc2[nH]c(=O)n3nc(-c4ccccc4)nc3c2cc1OC` to `CCCCn1c(=O)c(C(=O)Nc2ccsc2C(=O)OC)c(O)c2ccccc21`, the inhibition rises from -2.98% to 1.97%.

First: Cc1nc(N)nc(Cl)c1Cc1ccc(Cl)cc1
Second: Cn1cc(Br)c(C(=O)NNC(=O)c2ccc(Br)cc2)n1
The inhibition of the first is lower: 3.47% for the first, 6.79% for the second.

Compound `CCN(CC)c1ccc(NC(=O)CCCCCN2C(=O)c3ccccc3C2=O)cc1` has an inhibition of -10.5%.
